Source: the supplement of paper PMC6992640
± gives the standard deviation of the averaged measurements.

Key:
Assay in all cases: cell viability (% of vehicle); higher = less cytotoxic
Conditions in all cases: 10 µM; 72 h
HCI01 = tested on: HCI01 (cells of a triple-negative basal-like breast cancer xenograft)
HCI03 = tested on: HCI03 (cells of an ER-positive luminal breast cancer xenograft)
HCI09 = tested on: HCI09 (cells of a triple-negative luminal androgen receptor type breast cancer xenograft)
HCI11 = tested on: HCI11 (cells of an ER-positive luminal breast cancer xenograft)
HCI13 = tested on: HCI13 (cells of an ER-positive luminal breast cancer xenograft)
HCI16 = tested on: HCI16 (cells of a triple-negative basal-like breast cancer xenograft)
UCD52 = tested on: UCD52 (cells of a triple-negative basal-like breast cancer xenograft)
WHIM2 = tested on: WHIM2 (cells of a triple-negative basal-like breast cancer xenograft)
WHIM30 = tested on: WHIM30 (cells of a triple-negative basal-like breast cancer xenograft)
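Also: PDX cells carrying CMV promoter-driven luciferase, viability read as total photon flux per second by IVIS imaging following D-luciferin, vehicle control 0.1% DMSO.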

SMILES	cell viability (HCI01)	cell viability (HCI03)	cell viability (HCI09)	cell viability (HCI11)	cell viability (HCI13)	cell viability (HCI16)	cell viability (UCD52)	cell viability (WHIM2)	cell viability (WHIM30)
Cc1ccc(-c2ncc(Cl)cc2-c2ccc(S(C)(=O)=O)cc2)cn1 [Etoricoxib]	107 ± 4.3	118	85.1 ± 16	79.9	96.7 ± 2.1	141	77.3 ± 3.4	143 ± 16	116 ± 13
COc1ccnc(C[S+]([O-])c2nc3cc(OC(F)F)ccc3[nH]2)c1OC (stereo unspecified) [Pantoprazole]	123 ± 15	133	102 ± 2.6	103	97.1 ± 2.1	108	130 ± 5.1	100 ± 7.9	130 ± 7.3
CCOC(=O)C1OC1C(=O)NC(CC(C)C)C(=O)NCCC(C)C (stereo unspecified)	108 ± 6.8	118	97.6 ± 1.9	91.9	165 ± 7.1	70.3	97.4 ± 3.2	105 ± 38	99.6 ± 12
Nc1ccc(O)c(C(=O)O)c1 [Mesalamine]	110 ± 2.2	125	116 ± 8.1	103	130 ± 15	125	105 ± 2.3	92 ± 2.1	155 ± 27
O=C([O-])c1cc(=O)c2c(OCC(O)COc3cccc4oc(C(=O)[O-])cc(=O)c34)cccc2o1.[Na+].[Na+] [Cromolyn sodium]	136 ± 48	135	97.1 ± 3.8	71.8	102 ± 13	116	113 ± 5	134 ± 15	121 ± 4.5
CO/N=C(\C(=O)N[C@@H]1C(=O)N2C(C(=O)[O-])=C(COC(C)=O)CS[C@H]12)c1csc(N)n1.[Na+] [Cefotaxime (sodium salt)]	94.8 ± 14	121	105 ± 3.7	74.9	155 ± 13	107	116.5 ± 0.35	99.12 ± 0.99	136.3 ± 0.17
CN(N=O)C(=O)NC1C(O)OC(CO)C(O)C1O (stereo unspecified) [Streptozocin]	105 ± 4.3	123	104 ± 6.3	99.5	89.38 ± 0.52	113	83.17 ± 0.58	85 ± 16	123.9 ± 1.1
CCC(CO)NCCNC(CC)CO.Cl.Cl (stereo unspecified) [Ethambutol HCl]	98.6 ± 2.4	122	102 ± 7.8	103	146 ± 15	102	86.7 ± 3	93.4 ± 21	153 ± 7.2
OC[C@@H](O)[C@@H](O)[C@H](O)[C@H](O)CO [D-Mannitol]	74.7 ± 26	95.7	93.1 ± 16	83.2	88.7 ± 6.7	114	74 ± 2.5	97.5 ± 16	115 ± 6.2
Nc1[nH]c(=O)ncc1F [Flucytosine]	106 ± 1.6	137	94.7 ± 12	93.1	135 ± 4.5	94.7	81.4 ± 1.5	93.72 ± 0.49	82.1 ± 1.3
O=C(CCCN1CCC(O)(c2ccc(Cl)cc2)CC1)c1ccc(F)cc1 [Haloperidol]	63.3 ± 37	102	86.1 ± 10	90	89.6 ± 9.9	117	61.6 ± 2.5	90.8 ± 36	121 ± 8.7
C.CCN1CC(CCN2CCOCC2)C(c2ccccc2)(c2ccccc2)C1=O.O (stereo unspecified) [Doxapram HCl]	102.9 ± 0.49	198	81.9 ± 14	101	91.2 ± 1.9	105	73.6 ± 5.6	82.8 ± 4.2	117 ± 11
COC(=O)C1=C(C#N)NC(C)=C(C(=O)OC(C)C)C1c1cccc([N+](=O)[O-])c1 (stereo unspecified) [Nilvadipine]	112 ± 8.1	125	77 ± 4.5	85.7	138 ± 29	101	70.2 ± 1.1	116 ± 12	83.4 ± 10
Nc1ccc(S(N)(=O)=O)cc1 [Sulfanilamide]	106 ± 25	127	97.7 ± 18	83.1	164 ± 9.1	120	94.6 ± 8.7	105 ± 7.5	140 ± 13
CC1(C)SC2C(NC(=O)C(N)c3ccccc3)C(=O)N2C1C(=O)[O-].[Na+] (stereo unspecified) [Ampicillin]	101.47 ± 0.042	101	104 ± 9.8	84.6	86.7 ± 9.1	78.9	83.5 ± 3.9	77.9 ± 1.1	112 ± 20
Cl.O=S(=O)(c1cccc2cnccc12)N1CCCNCC1 [Fasudil (HA-1077) HCl]	81.6 ± 18	93.4	69.3 ± 9.2	76.2	79.6 ± 5.5	122	60.4 ± 9.9	87.3 ± 2.9	92.1 ± 12
O=C(O)COCCN1CCN(C(c2ccccc2)c2ccc(Cl)cc2)CC1 (stereo unspecified) [Cetirizine]	108 ± 5.1	95.2	97.2 ± 2.1	93.5	108 ± 2.5	74.6	92.6 ± 3.8	94.8 ± 4.7	128 ± 9.9
Cc1ccc(Nc2nccc(N(C)c3ccc4c(C)n(C)nc4c3)n2)cc1S(N)(=O)=O.Cl [Pazopanib Hydrochloride]	123 ± 20	101	77.01 ± 0.6	96.8	75.6 ± 13	134	94.9 ± 13	127 ± 32	76.7 ± 5.5
CS(=O)(=O)c1ccc(C(=O)Nc2ccc(Cl)c(-c3ccccn3)c2)c(Cl)c1 [GDC-0449 (Vismodegib)]	109 ± 40	94.4	69.5 ± 20	104	105 ± 7.7	83.4	67.1 ± 1.8	111 ± 5.5	133 ± 2.4
